Shown are actives, neighbours in structure and some others; about 2.4% of the full set was active somewhere.
FEN1 inh – qHTS Assay for the Inhibitors of Human Flap endonuclease 1 (FEN1); P39748; Recombinant FEN1 flap cleavage, fluorescence, 15 min; Potency, µM (doses to about 114 µM), without a hit: top-dose activity change, negative = inhibition, most hits filed as inhibitors; hit rate 0.35% among 390,000; AID 588795, 2011; further: on the % scale 0 is the no-effect control and ±100 the full control effect; nearly all actives have a fitted effect of over 65% in size
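Steps: FEN1 (10 nM) dispensed; compound added by pin tool; 15 min at room temperature; substrate added to 50 nM final; reads at 0 min and 15 min; data normalized and fitted (four-parameter Hill).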
Pol eta inh – qHTS for Inhibitors of Polymerase Eta; hit rate 1.2% among 390,000; AID 588591, 2011; Potency, µM (titrated, usually from 114 µM), for inactives: at the highest dose activity change, negative = inhibition, hits mostly inhibitors; recombinant Pol eta, fluorescent DNA replication assay; further: on the % scale 0 is the no-effect control and ±100 the full control effect
Target sequence (Q9Y253 whole entry, looked up): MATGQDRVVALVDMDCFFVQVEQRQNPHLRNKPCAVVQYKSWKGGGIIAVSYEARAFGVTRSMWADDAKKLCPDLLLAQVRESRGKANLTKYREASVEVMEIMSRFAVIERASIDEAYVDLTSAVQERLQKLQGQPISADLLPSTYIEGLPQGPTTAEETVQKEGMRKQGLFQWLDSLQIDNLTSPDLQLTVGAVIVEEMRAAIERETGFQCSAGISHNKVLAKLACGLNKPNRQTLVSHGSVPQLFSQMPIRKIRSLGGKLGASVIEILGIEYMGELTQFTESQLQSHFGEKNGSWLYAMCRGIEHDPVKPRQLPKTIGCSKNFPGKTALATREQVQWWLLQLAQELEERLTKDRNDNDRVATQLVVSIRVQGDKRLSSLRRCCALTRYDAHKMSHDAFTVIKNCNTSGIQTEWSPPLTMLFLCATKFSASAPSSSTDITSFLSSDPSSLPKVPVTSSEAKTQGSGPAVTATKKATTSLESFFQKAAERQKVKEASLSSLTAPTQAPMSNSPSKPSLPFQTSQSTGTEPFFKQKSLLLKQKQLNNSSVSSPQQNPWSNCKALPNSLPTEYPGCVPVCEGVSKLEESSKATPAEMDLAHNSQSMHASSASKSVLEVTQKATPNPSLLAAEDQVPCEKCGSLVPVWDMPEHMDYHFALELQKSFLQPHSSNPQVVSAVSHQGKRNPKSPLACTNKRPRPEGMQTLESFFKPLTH
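Fluorescent replication assay: 50 nM final substrate added after a 15 min room-temperature compound preincubation with 10 nM enzyme. Signal taken at 0 min and again at 10 min.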
Pol kappa inh – qHTS for Inhibitors of Polymerase Kappa | DNA polymerase kappa (Homo sapiens), Q9UBT6 | purified Pol kappa, fluorescent DNA synthesis assay, 10 min | Potency, µM (series often up to 107 µM), without a hit: top-dose activity, negative = inhibition, actives largely listed as inhibitors | hit rate 0.53% among 400,000 | AID 588579, 2011; further: on the % scale 0 is the no-effect control and ±100 the full control effect
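Activity was followed as the change in fluorescence between reads at 0 and 10 min after starting the reaction with 50 nM substrate. Beforehand, 10 nM polymerase had been preincubated with compound for 15 min at room temperature.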
Pol iota inh – qHTS for Inhibitors of Polymerase Iota; Potency, µM (top dose mostly 115 µM), for inactives: at the highest dose activity, negative = inhibition, actives largely listed as inhibitors; hit rate 1% among 390,000; Pol iota fluorescent replication assay, 10 min; AID 588590, 2011
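Pol iota at 10 nM preincubated 15 min with compounds at room temperature; reaction started with fluorescent substrate, 50 nM final. Fluorescence read kinetically at 0 and 10 min; buffer-only wells as negative control.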
WRN helicase inh – qHTS for Inhibitors of WRN Helicase. Potency, µM (titrated, usually from 114 µM), for the others: at the top dose activity change, negative = inhibition, hits mostly inhibitors. hit rate 0.46% among 360,000. WRN helicase unwinding, fluorescent forked duplex, kinetic. Bifunctional 3'-5' exonuclease/ATP-dependent helicase WRN (Homo sapiens), Q14191. AID 651768, 2012; further: on the % scale 0 is the no-effect control and ±100 the full control effect; nearly all actives have a fitted effect of over 55% in size
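Kinetic red-fluorescence monitoring (525/598 nm) tracks WRN helicase activity after 100 nM fluorophore-quencher forked duplex and 2 mM ATP are added to 20 nM enzyme pretreated 15 min at room temperature with compound.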
Pol beta inh – qHTS Assay for Inhibitors of DNA Polymerase Beta. P06746. Pol beta primer extension/strand displacement, fluorescence kinetic. Potency, µM (titrated, usually from 114 µM), for inactives: at the top dose activity change, negative = inhibition, hits mostly inhibitors. hit rate 1.3% among 340,000. AID 485314, 2010; further: on the % scale 0 is the no-effect control and ±100 the full control effect
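Human Pol beta at 10 nM; strand-displacement substrate 50 nM final. Compound exposure 15 min at room temperature before start, reaction 10 min at room temperature.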
* hit, by the source's call; ? = inconclusive; · = not tested or not shown; ! = not confirmed by another sample; [ ] = another dose, or the depositor's remark. The call rests on the fitted dose curve; in most records, active means well fitted curve in the direction sought with a large enough effect; inconclusive means small, poorly fitted or top-dose-only effect, or another doubt; inactive means no such curve, though single readings can be large; an effect the other way counts as inactive or inconclusive. Potency means the concentration at half of the fitted maximal effect.

SMILES | FEN1 inh | Pol eta inh | Pol kappa inh | Pol iota inh | WRN helicase inh | Pol beta inh
COc1ccc2c(c1)c(=O)oc1cc(OCC(=O)N3CCC(C)CC3)ccc12 | ? | 79.4µM* | ? | 17.8µM* | ? | 22.4µM*
Cc1cc2nc(-c3ccc(SCC(=O)N4CCN(C(=O)c5ccco5)CC4)nc3)[nH]c2cc1C | 1.4% | 79.4µM* | ? | ? | ? | 35.5µM*
C/C=C/C=C/C(=O)N1CC2(CC(c3cccc(NC(=O)/C=C/C)c3)=NO2)C[C@@H]1C(N)=O (some centres not stated) | -14.9% | ? | ? | 39.8µM* | -16.8%[11.6 µM] | -1.3%
CCc1ccc(NC(=O)CSc2nc3n[nH]c(C)c3c(=N)n2-c2ccccc2C)cc1 | -3.6% | 15.6% | -15.9%[60.1 µM] | 89.1µM* | · | 6.1%
O=C(NCC(c1ccco1)N1CCCC1)c1ccc(S(=O)(=O)Nc2ccccc2Cl)cc1 (configuration not stated) | 9.6% | ? | 79.4µM* | ? | -10.1% | ·
CN(Cc1ccc(Cl)s1)C(=O)CN1C(=O)N(C)C2(CCCCC2)C1=O | -0.5% | -7.1% | -4.2% | -1.1% | 3.4% | ·
COC(=O)Cc1cc(=O)n(-c2nc3ccccc3[nH]2)[nH]1 | 3.6% | -14.6% | -15.5% | -11.9% | -9.1% | 79.4µM*
O=C(CN1C(=O)S/C(=C\c2ccc(C(=O)O)cc2)C1=O)Nc1ccccc1 | 19.3% | -2.5% | -7.8% | -18.8% | -0.1% | -0.5%
Cc1nc2nc(SCC(=O)NC3CCCCC3)nn2c(C)c1Cc1ccccc1Cl | -16.7% | 2.7% | -8.8% | 8.3% | · | 26.4%
O=C(Nc1ccccc1C(=O)O)/C(=C/c1ccc([N+](=O)[O-])cc1)NC(=O)c1ccc(Br)o1 | 0.3% | 39.8µM* | -29.3% | -17.8% | -7.9%[11.6 µM] | 28.2µM*
CCc1nc2c(OCC3CCCCC3)cccn2c1N(C)C(=O)c1ccccc1F | · | · | · | · | -1.2% | ·
COc1cccc(NC(=O)Cn2nc(C)c3c(C)n(-c4ccccc4)nc3c2=O)c1 | -3.5% | -4.6% | -13.5%[60.1 µM] | 89.1µM* | · | 7.2%
O=C(Nc1ccc2nn(-c3ccccc3)nc2c1)c1cc2ccccc2o1 | 12.4% | -2.4% | -18.8% | ? | · | -1.1%
NC(=O)c1cc[n+](CC2=C(C(=O)O)N3C(=O)[C@@H](NC(=O)[C@@H](c4ccccc4)S(=O)(=O)[O-])[C@H]3SC2)cc1 | 39.8µM* | 3.16µM* | 26.7µM* | 14.1µM* | · | 10µM*
CCN1/C(=C/c2ccc3cc(C)cc(C)c3[n+]2CC)Sc2cc(C)ccc21 | ? | 79.4µM* | -23.5% | -26.5% | 17.8µM* | 50.1µM*
O=c1cc(CCc2ccccc2)oc2cccc(O)c12 | -19.9% | -14.0% | 2.7% | 24.3% | 0.9% | ·
Cc1c(C(=O)O)cccc1-c1ccc(/C=N/Nc2ccc(Br)cc2)o1 | -1.0% | 22.4µM* | -34.5% | ? | ? | ?
CCc1c(O)nc(SCC(=O)Nc2ccc(Cl)cc2)n(-c2ccccc2)c1=O | · | -10.3% | · | · | -1.3% | ·
CSc1ccc(/C=N\Nc2nncn2N)cc1 | ? | -22.4% | -4.1% | 5.62µM* | 9.7% | 3.2%
O=C1CCCC(O)=C1C(C#Cc1ccccc1)C1=C(O)CCCC1=O | 1.7% | 13.9% | -32.2% | 10.2% | ? | ?
O=C(OCC(=O)N1CCN(c2ccccc2)CC1)c1ccc2ncsc2c1 | -1.1% | ? | -39.7% | ? | -13.5% | 89.1µM*
Cc1ccc(C)c(-n2nnc(C(=O)Nc3ccc(Br)cc3)c2C)c1 | -6.3% | -26.4% | 1.9% | 34.5% | · | 16.8%

Screening results as filed in PubChem BioAssay.
